# Bioassay records as filed in PubChem.
# The list is not random: actives were taken first. Their share in the collection is about 8.1%.
# Sfp inh: Sfp phosphopantetheinyl transferase inhibition. Biochemical Sfp PPTase activity, qHTS. AID 1490. Potency, µM, actives largely listed as inhibitors. Q9F4F7. 3.5% of 310,000 active;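 further: the enzyme is Sfp with the accession as filed and its product quenches rhodamine fluorescence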
#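 Reaction rates are the 30-min fluorescence difference (ex 525, em 598 nm) in wells containing 15 nM Sfp, 5 uM rhodamine-CoA and 12.5 uM BHQ-2-YbbR at pH 7.6 with 10 mM MgCl2.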
# PINK1 modulator: modulators of PINK1 expression. PINK1 immunofluorescence, high-content cytometry, 24 h. Potency, µM (doses to about 76.6 µM), most hits filed as activators. 0.2% of 410,000 active. AID 624263; active means well fitted activation curve with a large enough effect; inconclusive means small, poorly fitted or top-dose-only effect; cell line not stated here; further: nearly all actives have a fitted effect of over 65% in size
#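 Measures PINK1 amount and localization on or inside mitochondria by immunofluorescence. Stable cells get compounds at 5 concentrations for 24 hours before fixation and staining; CCCP controls included.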
# RORg inh: ROR gamma (mouse) transcription inhibition | Potency, µM (top dose mostly 53.6 µM), most hits filed as inhibitors | Drosophila S2 Gal4-RORgamma UAS-luciferase reporter, 20 h | P51450 | 5.4% of 310,000 active; further: nearly all actives have a fitted effect of over 60% in size
# Target sequence (P51450 whole entry, looked up, the tested form may be a part): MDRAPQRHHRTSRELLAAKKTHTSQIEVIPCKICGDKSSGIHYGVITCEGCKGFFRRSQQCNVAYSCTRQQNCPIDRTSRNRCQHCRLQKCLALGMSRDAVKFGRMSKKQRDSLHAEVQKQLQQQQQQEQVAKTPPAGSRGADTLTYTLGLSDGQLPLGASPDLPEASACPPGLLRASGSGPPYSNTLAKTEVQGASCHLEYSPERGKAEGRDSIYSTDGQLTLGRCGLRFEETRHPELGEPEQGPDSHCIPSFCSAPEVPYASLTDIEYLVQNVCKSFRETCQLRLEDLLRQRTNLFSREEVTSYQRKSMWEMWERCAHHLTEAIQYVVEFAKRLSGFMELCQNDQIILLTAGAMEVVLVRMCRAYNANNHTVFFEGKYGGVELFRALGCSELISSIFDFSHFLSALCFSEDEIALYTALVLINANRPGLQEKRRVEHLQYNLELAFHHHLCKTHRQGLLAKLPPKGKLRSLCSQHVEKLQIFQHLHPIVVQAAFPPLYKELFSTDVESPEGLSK
#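 Read-out: Photinus luciferase luminescence; inhibitors lower reporter signal. Insect Schneider cells with Gal4-ROR gamma fusion under metallothionein promoter, UAS reporter; 700 uM final copper sulfate induction, 20 hr, ambient temperature.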
# ClpP mod: qHTS Assay for Activators of ClpP; ATP-dependent Clp protease proteolytic subunit (Bacillus subtilis (strain 168)), P80244; purified B. subtilis ClpP, FRET peptide cleavage, 20 min; Potency, µM (highest dose often 57.5 µM); 1.9% of 340,000 active; AID 651965, 2013; active means well fitted falling curve with a large enough effect; inconclusive means small, poorly fitted or top-dose-only effect; inactive means no such curve, though single readings can be large or run the other way; further: the source files actives as falling curves though it sought activators and does not explain the sign; nearly all actives have a fitted effect of over 65% in size
# Target sequence (P80244 whole entry, looked up): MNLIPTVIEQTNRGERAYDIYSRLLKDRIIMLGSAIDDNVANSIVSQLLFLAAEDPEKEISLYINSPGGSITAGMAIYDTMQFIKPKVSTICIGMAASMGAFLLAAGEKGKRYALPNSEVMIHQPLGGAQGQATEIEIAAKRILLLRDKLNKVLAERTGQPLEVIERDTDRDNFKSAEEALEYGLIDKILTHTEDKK
#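 FRET quenching reversal measured ClpP activation: 10 microg/mL B. subtilis ClpP at pH 8 with the FRET-FV decapeptide, read at 430 nm after 320 nm excitation. The 20-min minus 0-min signal was scaled between DMSO/no-enzyme wells and ADEP (5.8 microM final).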
# Epigenetic reg: derepresses silenced GFP reporter in murine cells; Potency, µM (doses to about 53.9 µM), most hits filed as activators; AID 1865; 0.2% of 280,000 active; murine LDR cells, GFP reporter derepression, 30 h; further: nearly all actives have a fitted effect of over 60% in size
#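 In this reporter-derepression format, murine cells bearing a silenced integrated CMV-GFP locus incubate with test compound (30 h, 37 C), then are washed and imaged; fluorescent objects of 20–120 um count as induced cells.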
# Gal4-VP16 FLuc: Gal4-VP16 reporter inhibition counter-screen; Drosophila S2 Gal4-VP16 UAS-luciferase, luminescence, 20 h; Potency, µM (titrated, usually from 53.6 µM), most hits filed as inhibitors; 3.5% of 310,000 active; AID 2546;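 further: Gal4-VP16 expression switched on by copper sulfate through the metallothionein promoter; nearly all actives have a fitted effect of over 50% in size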
# A number is an active result; i = inactive; ? = inconclusive; nt = no result given; ! = not active in a repeat; [ ] = dose if it differs, or a comment. Unless noted, the call rests on the fitted dose curve; in most records, active means well fitted curve in the direction sought with a large enough effect; inconclusive means small, poorly fitted or top-dose-only effect, or another doubt; inactive means no such curve, though single readings can be large; an effect the other way counts as inactive or inconclusive.
SMILES,Sfp inh,PINK1 modulator,RORg inh,ClpP mod,Epigenetic reg,Gal4-VP16 FLuc
O=c1[nH]c(=O)n(Cc2ccco2)c2c1C(C(F)(F)F)(C(F)(F)F)N=C(CCC1CCCCC1)N2,i,nt,i,i,?,?
O=c1c2cnn(-c3ccc(F)cc3)c2ncn1Cc1cccc(Cl)c1,nt,i,nt,i,i,nt
COc1ccc(-n2cc(-c3ccccc3)c3c(NN4CCOCC4)ncnc32)cc1,i,i,4.5µM,i,i,?
CCCn1c(NC(=S)Nc2ccccc2)nc2ccccc21,i,i,1µM,i,i,1.1µM
CC1CCc2onc(C(=O)N3CCN(c4ccc(Cl)cc4)CC3)c2C1 (stereo unspecified),nt,?,nt,i,i,nt
O=C(NC(=S)Nc1cccnc1)c1ccccc1,79µM,i,i,nt,nt,i
O=S(=O)(Nc1cccc2cccnc12)c1cccc2ccccc12,nt,i,nt,nt,nt,nt
CCCN1CCN(CCNC(=O)Nc2cc(OC)cc(OC)c2)CC1,nt,i,nt,i,i,nt
Cc1cc(C)c(/C=C/c2onc(C)c2S(=O)(=O)N2CCC(C(=O)NCCc3ccccc3)CC2)c(C)c1,nt,i,nt,i,i,nt
c1ccc(-c2nnc(-c3ccco3)o2)cc1,i,i,i,14µM,i,?
COc1ccc(CC(=O)NCc2ccc3c(c2)cc(C)n3C)cc1,i,i,i,i,i,i
O=C(NC(=S)NC1CCS(=O)(=O)C1)c1ccccc1 (stereo unspecified),i,i,i,i,nt,i
Cc1ccccc1-n1c(=O)cc(N2CCN(C(=O)c3ccco3)CC2)[nH]c1=O,79µM,i,i,i,i,i
NS(=O)(=O)c1ccc(NC(=O)/C=C/c2ccco2)cc1,20µM,i,i,i,i,i
COc1ccc(S(=O)(=O)Nc2cc(OC)cc3cccnc23)cc1,i,nt,2.51µM,nt,nt,?
COc1cc(C(Nc2ccccn2)c2ccc3ccc(C)nc3c2O)cc(OC)c1O (stereo unspecified),18µM,i,7.1µM,i,i,13µM
COc1cc(OC)c(NC(=O)N2CCC(CN3CCCC3)CC2)cc1Cl,nt,i,nt,i,i,nt
Cc1ccc(F)cc1NC(=S)NCCc1ccccc1,i,i,?,i,i,i
S=C(Nc1ccc(Cl)cc1)NC1CC2CCCC(C1)N2C1CC1 (stereo unspecified),i,nt,?,i,i,3.98µM
CCc1ccc(/C=N/NC(=O)c2ccccn2)cc1,i,i,10µM,nt,i,?
CC1(C)CC(=O)c2cc(C(=O)NCc3ccco3)c(=O)n(-c3ccccc3)c2C1,?,i,i,28.2µM,i,i
COc1ccc(CCn2c(-c3ccc(Cl)cc3)n[nH]c2=S)cc1OC,?,i,1.6µM,nt,i,?
O=C(N/N=C/c1ccc(-c2ccccc2[N+](=O)[O-])o1)c1cncc(Br)c1,?,i,6.3µM,i,i,5µM
COc1ccc2c(c1)O[C@H](c1ccc3c(c1)OCO3)[C@@H](OC(=O)NCc1ccco1)C2=O,89µM,nt,?,nt,i,i
C=CCOC(=O)[C@H](O)[C@@H](O)C(=O)OCC=C,i,nt,i,nt,i,i
SMILES,Sfp inh,PINK1 modulator,RORg inh,ClpP mod,Epigenetic reg,Gal4-VP16 FLuc
Cc1ccc(Nc2nnc(C(C)(C)C)c(=O)n2N)cc1,i,i,?,i,i,i
CS(=O)(=O)N1CCN(C(=O)c2cc(-c3ccccc3)nc3ccccc23)CC1,i,i,i,i,i,i
COc1ccc2c(c1OC)C(=O)OC2Nc1nc2ccccc2s1 (stereo unspecified),i,i,i,i,i,i
C[C@@](N)(C(=O)O)c1ccc(C(=O)O)cc1,50µM!,nt,i,nt,i,i
COc1ccc(-c2cn3ccc4ccccc4c3n2)cc1,i,i,?,28.2µM,i,i
COc1cc(C(c2c(C)[nH][nH]c2=O)c2c(C)[nH][nH]c2=O)ccc1OC(=O)c1cccc([N+](=O)[O-])c1,i,i,i,i,i,i
O=C(C[n+]1ccccc1Br)c1ccc(O)c(O)c1,nt,i,nt,i,nt,nt
CN(CCOc1ccccc1)CC(=O)Nc1ccc(Cl)c(S(=O)(=O)N(C)C)c1,56µM,i,i,nt,i,i
O=C(Cn1c(=O)n(-c2ccccc2)c(=O)c2ccc(C(=O)NCc3ccc4c(c3)OCO4)cc21)Nc1ccc(Br)cc1,nt,i,nt,i,16µM,nt
N#Cc1c(C(F)(F)F)cc(-c2ccco2)nc1SCc1ccncc1,i,i,i,25.1µM,i,i
CCc1cnc2c(c1SCC(=O)NCc1ccc(F)cc1)c(=O)n(C)c(=O)n2C,nt,i,nt,i,i,nt
CC(=O)Nc1ccc(/C=C/c2sc3ccccc3[n+]2CCCCI)cc1,nt,i,nt,i,nt,nt
CCOc1cc(CNCCc2ccc(S(N)(=O)=O)cc2)cc(Cl)c1OCc1ccccc1,3.5µM,i,i,i,i,?
O=[N+]([O-])c1cc(/C=N\Nc2nc(-c3ccccc3)cs2)ccc1O,50µM,i,?,nt,i,i
COCCCNC(=S)N/N=C/c1ccc(OC)cc1,i,i,5.6µM,nt,i,?
O=C(Nc1ccccc1O)c1ccc([N+](=O)[O-])cc1,i,i,i,i,nt,i
COCCOC(=O)C1=C(C)N(c2ccccc2)C(=O)NC1c1cccc([N+](=O)[O-])c1 (stereo unspecified),i,i,?,i,i,18µM
CCc1nnc(N/N=C\c2ccc(OC(C)=O)c(OC)c2)n1N,i,i,?,i,nt,?
Cc1ccc(-c2cc(C(=O)NC3=NCCS3)c3ccccc3n2)cc1C,i,i,10µM,i,i,11µM
CCN(CC(=O)NC(c1ccccc1)c1ccccc1)Cc1nc2ccccc2c(=O)[nH]1,i,i,2.5µM,i,i,11µM
O=c1c2cc3c(nc2ncn1Cc1ccccc1F)CCCC3,nt,i,nt,i,i,nt
CCCCCCCC(=O)NNC(=O)c1c(O)c2ccccc2[nH]c1=O,i,i,i,i,i,i
CCn1c(SCC(=O)NCc2ccco2)nnc1-c1ccc(N(C)C)cc1,nt,i,nt,i,nt,nt
COc1cc(C(=O)Nc2nc3ccccc3[nH]2)cc(OC)c1OC,i,i,10µM,i,i,10µM
Cn1c(N)c(C(=O)COC(=O)c2cc(-c3ccccc3)nc3ccccc23)c(=O)n(Cc2ccccc2)c1=O,i,i,i,i,i,i
CCOC(=O)N/C(N)=N/c1nc2ccccc2s1,i,nt,?,i,i,28µM
O=C(COC(=O)c1cnccn1)c1ccc([N+](=O)[O-])cc1,20µM,i,i,nt,?,i
S=C(Nc1ccc(Nc2ccccc2)cc1)Nc1ccccn1,i,i,0.71µM,nt,i[10.1 µM],2.5µM
O=C(CNC(=O)c1ccccc1)OC(C(=O)c1ccccc1)c1ccccc1 (stereo unspecified),i,i,i,i,i,i
CSc1nnc(C)c(=O)n1COC(=O)COc1ccccc1F,i,i,i,nt,i,i
